{"source": "paper PMC4336329", "about": "(PLoS ONE, 2015)", "note": "In all, about 310,000 compounds went through this assay and about 14,000 (4.5%) showed an effect of 50% or more. The effect is printed as a negative number. What follows is part of a selection rich in strong results, with near analogues and random picks from the rest.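 Also: peak tail current of the secondary pulse compared with the same well before compound.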"}
{"biological_target": "human ether-à-go-go-related gene (hERG) potassium channel (human, UniProt Q12809)", "sequence (Q12809 whole entry, looked up)": "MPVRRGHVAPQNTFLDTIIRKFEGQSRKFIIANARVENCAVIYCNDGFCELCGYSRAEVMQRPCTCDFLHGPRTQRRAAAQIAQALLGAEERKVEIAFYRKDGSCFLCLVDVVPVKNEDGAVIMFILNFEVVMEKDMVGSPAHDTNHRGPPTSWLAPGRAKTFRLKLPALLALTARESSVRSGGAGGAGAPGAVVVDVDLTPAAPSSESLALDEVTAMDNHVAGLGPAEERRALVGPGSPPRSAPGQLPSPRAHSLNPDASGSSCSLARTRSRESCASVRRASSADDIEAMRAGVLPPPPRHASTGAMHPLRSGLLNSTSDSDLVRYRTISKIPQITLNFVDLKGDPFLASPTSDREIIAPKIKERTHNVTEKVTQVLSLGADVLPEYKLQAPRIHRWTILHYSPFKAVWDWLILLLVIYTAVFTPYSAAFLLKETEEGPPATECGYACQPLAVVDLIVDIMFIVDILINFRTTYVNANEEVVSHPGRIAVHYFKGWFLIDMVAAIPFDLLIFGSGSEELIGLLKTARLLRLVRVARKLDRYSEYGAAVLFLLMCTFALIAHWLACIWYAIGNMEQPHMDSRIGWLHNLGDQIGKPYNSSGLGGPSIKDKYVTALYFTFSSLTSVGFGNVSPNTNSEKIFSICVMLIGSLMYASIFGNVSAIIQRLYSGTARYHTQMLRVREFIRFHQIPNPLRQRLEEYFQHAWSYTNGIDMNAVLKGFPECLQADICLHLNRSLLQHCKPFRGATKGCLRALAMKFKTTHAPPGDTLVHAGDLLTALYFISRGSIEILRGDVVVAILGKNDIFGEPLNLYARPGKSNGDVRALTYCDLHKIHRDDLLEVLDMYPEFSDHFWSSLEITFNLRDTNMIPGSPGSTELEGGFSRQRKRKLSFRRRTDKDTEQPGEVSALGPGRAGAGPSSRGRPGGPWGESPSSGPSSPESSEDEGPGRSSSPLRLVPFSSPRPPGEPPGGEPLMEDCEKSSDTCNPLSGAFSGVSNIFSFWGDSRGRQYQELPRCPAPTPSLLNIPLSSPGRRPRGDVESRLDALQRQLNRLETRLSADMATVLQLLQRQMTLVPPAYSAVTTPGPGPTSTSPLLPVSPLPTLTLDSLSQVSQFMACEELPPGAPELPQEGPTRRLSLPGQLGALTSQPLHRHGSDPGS", "assay": "primary screen, population patch clamp on CHO cells stably expressing hERG; higher = less effect of the substance", "units": {"hERG current change (%, negative = inhibition) at 10uM": "%"}}
{"smiles": "O=C(N1CCCCC1)N1CCN(S(=O)(=O)c2cccc([N+](=O)[O-])c2)CC1", "hERG current change (%, negative = inhibition) at 10uM": -15.8}
{"smiles": "COc1ccc(CN2CCN(Cc3c[nH]c4ccccc34)CC2)cc1.O=C(O)C(=O)O", "hERG current change (%, negative = inhibition) at 10uM": -67.5}
{"smiles": "O=C(Nc1ccc(OC(F)F)cc1)Nc1cccc(C(F)(F)F)c1", "hERG current change (%, negative = inhibition) at 10uM": 6.56}
{"smiles": "CCOC(=O)C1(Cc2cccc(OC)c2)CCN(C/C=C/c2ccc(OC)cc2)CC1", "hERG current change (%, negative = inhibition) at 10uM": -72.3}
{"smiles": "COCCN1CCN(C(=O)c2cc(COc3ccc(F)cc3Cl)on2)CC1", "hERG current change (%, negative = inhibition) at 10uM": -3.91}
{"smiles": "Oc1ccc(N=Nc2cccc(C(F)(F)F)c2)cc1C=Nc1ccc(N2CCOCC2)cc1", "hERG current change (%, negative = inhibition) at 10uM": 15.6}
{"smiles": "O=C(CNCc1cccnc1)Nc1cc(C(F)(F)F)ccc1N1CCOCC1.O=C(O)C(=O)O", "hERG current change (%, negative = inhibition) at 10uM": -67}
{"smiles": "CCCNC(=O)C/C(C)=N/NC(=O)COc1ccc(C)cc1Br", "hERG current change (%, negative = inhibition) at 10uM": -20.9}
{"smiles": "Cl.O=C(CCN1CCC(c2ccccc2)C1)c1ccccc1", "note": "(stereo not shown)", "hERG current change (%, negative = inhibition) at 10uM": -35.8}
{"smiles": "C=CCc1ccc(OCC(O)CN2CCN(Cc3ccccc3)CC2)c(OC)c1.Cl", "note": "(stereo not shown)", "hERG current change (%, negative = inhibition) at 10uM": -77}
{"smiles": "CSc1nnc2c(n1)OC(c1ccccn1)N(C(C)=O)c1ccccc1-2", "note": "(stereo not shown)", "hERG current change (%, negative = inhibition) at 10uM": 1.42}
{"smiles": "O=C(O)C(=O)O.c1ccc(CN2CCN(C(c3ccccc3)c3ccccc3)CC2)cc1", "hERG current change (%, negative = inhibition) at 10uM": 2.22}
{"smiles": "O=C(/C=C/c1ccccc1)NCCS(=O)(=O)N1CCN(c2ccccc2F)CC1", "hERG current change (%, negative = inhibition) at 10uM": -3.41}
{"smiles": "Cc1cccc(NC(=O)CSCC(=O)N2CCN(Cc3ccc4c(c3)OCO4)CC2)c1", "hERG current change (%, negative = inhibition) at 10uM": -23.3}
{"smiles": "COc1ccc(CN2CCNC(=O)C2CC(=O)NCCN2CCCCC2=O)c(F)c1", "note": "(stereo not shown)", "hERG current change (%, negative = inhibition) at 10uM": 19.1}
{"smiles": "CCCCc1ccc(-n2c(Cc3cccs3)n[nH]c2=S)cc1", "hERG current change (%, negative = inhibition) at 10uM": -56.3}
{"smiles": "COC(=O)/C(=C/c1ccccc1)NC(=O)c1ccco1", "hERG current change (%, negative = inhibition) at 10uM": 4.23}
{"smiles": "C=CCSc1nc(N)c(C#N)c(-c2ccc(C)cc2)c1C#N", "hERG current change (%, negative = inhibition) at 10uM": 4.13}
{"smiles": "CCN(CC)C(=O)c1[nH]cnc1C(=O)Nc1ccon1", "hERG current change (%, negative = inhibition) at 10uM": 0.396}
{"smiles": "CCCCn1c(=O)c(C(=O)c2ccccc2)nc2ccccc21", "hERG current change (%, negative = inhibition) at 10uM": -30.4}
{"smiles": "CON=C1CCN(c2ncc(C(F)(F)F)cc2Cl)CC1", "hERG current change (%, negative = inhibition) at 10uM": -5.78}
{"smiles": "Cc1occc1-c1nc(-c2ccncc2)no1", "hERG current change (%, negative = inhibition) at 10uM": -10.4}
